Source: PubChem
In the library only some 1.2% were active in any assay of this set; here they are far more common.
USP2a inh: blocks human ubiquitin-specific protease USP2a; USP2 core, Ub-CHOP2 coupled fluorogenic reporter, 485/531; AID 463254; actives 0.01% (n = 330,000); O75604; Potency, µM (doses to about 38.3 µM), most hits filed as inhibitors
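Deubiquitinase activity read as fluorescence (485/531 nm) after Ub-CHOP2 cleavage activates the enterokinase reporter on its substrate; USP2 core 10nM, Ub-CHOP2 and substrate 25nM each, 30min compound preincubation then 60min RT; data normalized to NEM, curves fitted.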
CtBP-E1A inh: CtBP/E1A binding inhibition; AlphaScreen GST-E1A/His-CtBP binding, 1536-well; stronger effect = lower value; activity change, % (no concentration beside the values); actives 0.49% (n = 340,000); AID 651724; in the data active = activity change below about -65%; inconclusive = mostly about -30% to -63%
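AlphaScreen with 125 nM GST-E1A and 125 nM His-CtBP (5X stocks) in Tris pH 8.0, 300 mM NaCl, BSA, Tween 20, TCEP. Compounds preincubated 2 h at 37 deg C, then glutathione donor/nickel acceptor beads added for 1 h at 37 deg C in dark.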
Six1-Eya2 blk: inhibitors of human Six1/Eya2 interaction; Q15475+O00167; AlphaScreen GST-Six1/His-Eya2 binding, biochemical; stronger effect = lower value; activity change, % (concentration not given with the values); actives 0.56% (n = 360,000); in the data active = activity change below about -65%; inconclusive = mostly about -30% to -63%
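Homogeneous AlphaScreen proximity assay pairing GST-Six1 with His-tagged Eya2 (added as 5X mix: 250 nM and 500 nM) in 50 mM Tris pH 8.0, 300 mM NaCl, 1 mM TCEP. Glutathione donor and nickel acceptor beads; 1 h, 37 °C, dark.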
uPA generation: cell surface uPA generation inhibition; actives 0.31% (n = 330,000); Potency, µM (titrated, usually from 38.3 µM), most hits filed as inhibitors; cell surface uPA generation assay, qHTS; active = well fitted inhibition curve with a large enough effect; inconclusive = small, poorly fitted or top-dose-only effect; inactive = no such curve, though single readings can be large or run the other way; tested in mouse RAW 264.7 cells; also: nearly all actives have a fitted effect of over 55% in size
Eya2 inh: Eya2 (human) phosphatase inhibition; O00167; recombinant Eya2, OMFP fluorescence dephosphorylation (OMFP is methylfluorescein phosphate); Potency, µM (doses to about 76.9 µM), hits mostly inhibitors; actives 0.006% (n = 330,000); AID 488837
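Eya2 protein (added as 0.2 uM solution) was preincubated with compound for 10 min at ambient temperature in 50 mM HEPES pH 7.5, 50 mM NaCl, 5 uM MgCl2, 0.05% BSA, 1 mM DTT. OMFP (added at 50 uM) then reacted 10 min; fluorescence read at 485/525 nm.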
L3MBTL1 inh: L3MBTL1 (human) inhibition; Q9Y468; AID 485360; Potency, µM (highest dose often 57.1 µM), actives largely listed as inhibitors; AlphaScreen L3MBTL1–H3K9me1 peptide binding; actives 0.66% (n = 230,000); also: nearly all actives have a fitted effect of over 60% in size
Target sequence (Q9Y468 whole entry, looked up): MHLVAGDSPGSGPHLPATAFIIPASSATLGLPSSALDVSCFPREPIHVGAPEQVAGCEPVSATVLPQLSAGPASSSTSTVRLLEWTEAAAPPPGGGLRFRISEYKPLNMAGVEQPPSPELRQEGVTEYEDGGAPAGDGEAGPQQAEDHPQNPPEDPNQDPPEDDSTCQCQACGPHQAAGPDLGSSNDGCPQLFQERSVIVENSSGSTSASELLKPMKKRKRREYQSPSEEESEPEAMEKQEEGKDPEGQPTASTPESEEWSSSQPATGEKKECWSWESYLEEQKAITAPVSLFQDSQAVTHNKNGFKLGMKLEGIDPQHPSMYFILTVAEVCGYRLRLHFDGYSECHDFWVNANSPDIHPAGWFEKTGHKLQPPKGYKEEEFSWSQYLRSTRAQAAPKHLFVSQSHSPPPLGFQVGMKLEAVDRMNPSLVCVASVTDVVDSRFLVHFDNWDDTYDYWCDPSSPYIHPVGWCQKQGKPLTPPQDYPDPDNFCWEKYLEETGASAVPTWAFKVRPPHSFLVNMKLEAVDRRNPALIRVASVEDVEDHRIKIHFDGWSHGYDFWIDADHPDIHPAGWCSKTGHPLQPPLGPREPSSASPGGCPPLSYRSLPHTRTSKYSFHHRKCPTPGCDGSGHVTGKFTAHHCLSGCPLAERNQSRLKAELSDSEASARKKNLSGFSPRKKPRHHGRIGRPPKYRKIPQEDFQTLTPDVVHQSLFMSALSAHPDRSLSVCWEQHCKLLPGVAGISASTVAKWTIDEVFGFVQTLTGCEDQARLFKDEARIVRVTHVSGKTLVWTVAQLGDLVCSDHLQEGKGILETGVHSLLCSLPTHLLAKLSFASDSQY
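L3MBTL1 50 nM + b-AHA-H3(1-15)K9me1 75 nM, 30 min RT; compound added, 30 min RT; streptavidin donor/Ni-chelate acceptor beads 10 ug/mL each final, 30 min RT dark; AlphaScreen read.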
Hits are given with their value; [ ] = dose if it differs, or a comment. Unless noted, calls follow the shape of the dose curve; as a rule, active = well fitted curve in the direction sought with a large enough effect; inconclusive = small, poorly fitted or top-dose-only effect, or another doubt; inactive = no such curve, though single readings can be large; an effect the other way counts as inactive or inconclusive.

Results for COc1ccc(NC(=O)N2CCCC2C(=O)NCc2ccc(C)cc2)cc1 (centres undefined) ?
USP2a inh: inactive; CtBP-E1A inh: inactive; Six1-Eya2 blk: inactive; uPA generation: inactive; Eya2 inh: inactive; L3MBTL1 inh: inactive

What do the screens show for `COc1ccc(OC(=O)/C=C/c2ccc([N+](=O)[O-])cc2)cc1`?
USP2a inh: inactive; CtBP-E1A inh: -87; Six1-Eya2 blk: inactive; uPA generation: inactive; Eya2 inh: inactive

What do the screens show for `O=C(NCc1cccs1)C1CCCN(c2ncccn2)C1` (centres undefined)?
USP2a inh: inactive; CtBP-E1A inh: inactive; Six1-Eya2 blk: inactive; uPA generation: inactive; Eya2 inh: inactive; L3MBTL1 inh: inactive

What do the screens show for `O=C(Oc1ccc(C(=S)N2CCC(O)CC2)cc1)c1ccc(Cl)cc1`?
USP2a inh: inactive; CtBP-E1A inh: -84.2; Six1-Eya2 blk: -90.0; uPA generation: inactive; Eya2 inh: inactive; L3MBTL1 inh: inactive[11.4 µM]

What do the screens show for `O=C(O)CSc1cc(NS(=O)(=O)c2ccc(Cl)cc2)c2ccccc2c1O`?
USP2a inh: inactive; CtBP-E1A inh: inconclusive; Six1-Eya2 blk: inactive; uPA generation: inactive; Eya2 inh: inactive

What do the screens show for `Cc1ccc(N2Cc3ccccc3C2=O)cc1`?
USP2a inh: inactive; Six1-Eya2 blk: inactive; uPA generation: 8.9µM; Eya2 inh: inactive; L3MBTL1 inh: inactive

What do the screens show for `O=C(COC(=O)CNC(=O)c1ccco1)Nc1ccccc1OC(F)F`?
USP2a inh: inactive; CtBP-E1A inh: inactive; Six1-Eya2 blk: inactive; uPA generation: inactive; Eya2 inh: inactive; L3MBTL1 inh: inactive

What do the screens show for `COc1ccc(/C(=N/Nc2ncnc3ccccc23)C(=O)O)cc1`?
USP2a inh: inactive; CtBP-E1A inh: -69; Six1-Eya2 blk: -77; uPA generation: inactive; Eya2 inh: inactive

How did CCN(CC(=O)NCc1ccc(F)cc1)C(=O)C1CC1C (centres undefined) do in these assays?
USP2a inh: inactive; CtBP-E1A inh: inactive; Six1-Eya2 blk: inactive; Eya2 inh: inactive

What do the screens show for `CNC(=O)c1c(NC(=O)CCS(=O)(=O)c2ccc(Cl)cc2)sc2c1CCN(C(=O)OC)C2`?
USP2a inh: inactive; CtBP-E1A inh: inactive; Six1-Eya2 blk: inactive; uPA generation: inactive; Eya2 inh: inactive; L3MBTL1 inh: inactive

How did O=C1NCCCC1C(=O)N/N=C/c1cc([N+](=O)[O-])ccc1O (centres undefined) do in these assays?
USP2a inh: inactive; CtBP-E1A inh: -96; Six1-Eya2 blk: -69; uPA generation: inactive; Eya2 inh: inactive; L3MBTL1 inh: inactive

Results for O=C(CSc1ccsc1[N+](=O)[O-])NCc1ccccc1 ?
USP2a inh: inactive; CtBP-E1A inh: inactive; Six1-Eya2 blk: inactive; uPA generation: inactive; Eya2 inh: inactive; L3MBTL1 inh: inactive

What do the screens show for `O=C(c1ccc([N+](=O)[O-])o1)N1CCc2ccccc2C1`?
USP2a inh: inactive; CtBP-E1A inh: inactive; Six1-Eya2 blk: inactive; uPA generation: 7.1µM; Eya2 inh: inactive

How did CCOC(=O)C1=C(COC(=O)/C=C/c2ccc(F)cc2)NC(=O)NC1C (centres undefined) do in these assays?
CtBP-E1A inh: inactive; Six1-Eya2 blk: inactive

What do the screens show for `CCOC(=O)CCCCC(=O)c1[nH]c(=O)[nH]c1CSc1nc2ccccc2[nH]1`?
USP2a inh: inactive; CtBP-E1A inh: inactive; Six1-Eya2 blk: inactive; uPA generation: inactive; Eya2 inh: inactive; L3MBTL1 inh: 12.6µM

How did COc1ccc(-c2cc(C(F)F)n3ncc(C(=O)N4CCN(C(=O)c5ccco5)CC4)c3n2)cc1 do in these assays?
USP2a inh: inactive; CtBP-E1A inh: inactive; Six1-Eya2 blk: inactive; uPA generation: 10µM; Eya2 inh: inactive; L3MBTL1 inh: inactive

Results for CCCCC(=O)NC(c1cccs1)c1cc(Cl)c2cccnc2c1O (centres undefined) ?
USP2a inh: inactive; Six1-Eya2 blk: inconclusive; uPA generation: inconclusive; Eya2 inh: inactive; L3MBTL1 inh: inactive

What do the screens show for `COc1ccc(C(=O)COC(=O)c2ccccc2O)c(OC)c1`?
USP2a inh: inconclusive; CtBP-E1A inh: inactive; Six1-Eya2 blk: inactive; uPA generation: inactive; Eya2 inh: inactive; L3MBTL1 inh: 8.91µM

What do the screens show for `Nc1c(S(=O)(=O)c2ccccc2)c2nc3ccccc3nc2n1/N=C/c1cccc(O)c1`?
USP2a inh: inactive; CtBP-E1A inh: -84.3; Six1-Eya2 blk: -74.6; uPA generation: inactive; Eya2 inh: inactive; L3MBTL1 inh: inactive

How did O=C(COC(=O)C1CC(=O)N(Cc2ccco2)C1)c1ccc(OC(=O)c2ccco2)cc1 (centres undefined) do in these assays?
USP2a inh: inactive; CtBP-E1A inh: inactive; Six1-Eya2 blk: inconclusive; uPA generation: inactive; Eya2 inh: inactive; L3MBTL1 inh: 17.8µM

What do the screens show for `COc1ccccc1NC(=S)N(Cc1ccco1)Cc1cc2cc(C)c(C)cc2[nH]c1=O`?
USP2a inh: inactive; CtBP-E1A inh: inactive; Six1-Eya2 blk: inactive; uPA generation: 4µM; Eya2 inh: inactive; L3MBTL1 inh: inactive

Results for CC(=O)OCC(OC(C)=O)C(OC(C)=O)C(OC(C)=O)C(=O)Nc1cccc(C)c1 (centres undefined) ?
USP2a inh: inactive; CtBP-E1A inh: inactive; Six1-Eya2 blk: inactive; uPA generation: inactive; Eya2 inh: inactive

Results for O=[N+]([O-])c1ccc(Cl)cc1C=NNc1ccccn1 ?
CtBP-E1A inh: inactive; Six1-Eya2 blk: inactive; uPA generation: inactive

What do the screens show for `COc1ccc(COC(=O)C2CCN(S(=O)(=O)c3ccc(C)cc3)CC2)cc1`?
USP2a inh: inactive; CtBP-E1A inh: inactive; Six1-Eya2 blk: inactive; uPA generation: inactive; Eya2 inh: inactive; L3MBTL1 inh: inactive

What do the screens show for `Cc1cnc(NC(=O)Nc2ccc(Cl)cc2)s1`?
USP2a inh: inactive; CtBP-E1A inh: inactive; Six1-Eya2 blk: inactive; uPA generation: 2.2µM; Eya2 inh: inactive

Results for CCC1=Nc2cc(C(=O)NCc3ccco3)ccc2Sc2ccc(Cl)cc21 ?
USP2a inh: inactive; CtBP-E1A inh: inactive; Six1-Eya2 blk: inactive; uPA generation: inactive; Eya2 inh: inactive; L3MBTL1 inh: inactive

How did O=C(N/N=C/c1cc(Br)ccc1O)c1ccncc1 do in these assays?
USP2a inh: inactive; CtBP-E1A inh: -94; Six1-Eya2 blk: -93; uPA generation: inactive; Eya2 inh: inactive; L3MBTL1 inh: 32µM

What do the screens show for `O=C(O)/C=C/C(=O)Nc1ccc2c(c1)C(=O)c1ccccc1C2=O`?
USP2a inh: inactive; CtBP-E1A inh: inactive; Six1-Eya2 blk: -67; uPA generation: inactive; Eya2 inh: inactive

Results for COc1ccccc1C(=O)NC(=S)/C=C1/N(C)c2ccccc2C1(C)C ?
USP2a inh: inactive; CtBP-E1A inh: -74; Six1-Eya2 blk: -73; uPA generation: inactive; Eya2 inh: inactive; L3MBTL1 inh: 13µM

How did O=C(Cn1ncc(Cl)c(Cl)c1=O)NC1CCCCC1 do in these assays?
USP2a inh: inactive; CtBP-E1A inh: inactive; Six1-Eya2 blk: inactive; uPA generation: 10µM; Eya2 inh: inactive; L3MBTL1 inh: inactive

Results for Cc1nc(SCC(=O)NCC2CCCO2)c2c3c(sc2n1)CCC3 (centres undefined) ?
USP2a inh: inactive; CtBP-E1A inh: inactive; Six1-Eya2 blk: inactive; uPA generation: inactive; Eya2 inh: inactive

How did O=C(Oc1ccc(C(=S)N2CCOCC2)cc1)c1cc([N+](=O)[O-])cc([N+](=O)[O-])c1 do in these assays?
USP2a inh: inactive; CtBP-E1A inh: inactive; Six1-Eya2 blk: inactive; uPA generation: inactive; Eya2 inh: inactive
